From PubChem BioAssay
TDP1 cell CPT: qHTS for Inhibitors of human tyrosyl-DNA phosphodiesterase 1 (TDP1): qHTS in cells in presence of CPT; chicken DT40 Tdp1-/-;hTDP1 cells + 20 nM CPT, ATP luminescence, 48 h; AID 686979, 2013; Potency, µM (doses to about 46.2 µM), inactives show at the highest dose activity change, negative = growth inhibition, hits mostly inhibitors; 12% of 420,000 active; note: potency is the fitted concentration of half-maximal effect; % is set by controls: 0 for no effect and ±100 for the full control effect; nearly all actives have a fitted effect of over 55% in size
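Cell growth measured by CellTiter-Glo luminescence after a minimum 48 h, 37 C compound exposure with 20 nM CPT in Tdp1-knockout DT40 cells stably expressing hTDP1, seeded 400/well; qHTS titration format.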
TGFb inhibitor: qHTS for Inhibitors of TGF-b; HepG2 CAGA-GFP TGF-b/SMAD3 reporter, GFP fluorescence, 18 h; TGF-beta stimulated, 500 pg/mL final; AID 588855, 2011; 1.2% of 410,000 active; Potency, µM (top dose mostly 46.1 µM), for inactives: at the highest dose activity, negative = inhibition, hits mostly inhibitors; note: potency is the fitted concentration of half-maximal effect; % is set by controls: 0 for no effect and ±100 for the full control effect; nearly all actives have a fitted effect of over 65% in size
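Cell-based qHTS in HEPG2 carrying a CAGA-GFP Smad reporter; compounds added before 500 pg/mL final TGF-beta, 18 h incubation at 37 degrees C, GFP fluorescence quantified per cell by imaging cytometry.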
ASM inhibitor: Inhibitors of Secretory Acid Sphingomyelinase (S-ASM): qHTS; Sphingomyelin phosphodiesterase (Homo sapiens), P17405; placental ASM, HMU-PC fluorogenic substrate, 60 min; Potency, µM (highest dose often 57.5 µM), for the others: at the top dose activity change, negative = inhibition, actives largely listed as inhibitors; 0.006% of 340,000 active; note: potency is the fitted concentration of half-maximal effect
Target sequence (P17405 47-631 limits assumed): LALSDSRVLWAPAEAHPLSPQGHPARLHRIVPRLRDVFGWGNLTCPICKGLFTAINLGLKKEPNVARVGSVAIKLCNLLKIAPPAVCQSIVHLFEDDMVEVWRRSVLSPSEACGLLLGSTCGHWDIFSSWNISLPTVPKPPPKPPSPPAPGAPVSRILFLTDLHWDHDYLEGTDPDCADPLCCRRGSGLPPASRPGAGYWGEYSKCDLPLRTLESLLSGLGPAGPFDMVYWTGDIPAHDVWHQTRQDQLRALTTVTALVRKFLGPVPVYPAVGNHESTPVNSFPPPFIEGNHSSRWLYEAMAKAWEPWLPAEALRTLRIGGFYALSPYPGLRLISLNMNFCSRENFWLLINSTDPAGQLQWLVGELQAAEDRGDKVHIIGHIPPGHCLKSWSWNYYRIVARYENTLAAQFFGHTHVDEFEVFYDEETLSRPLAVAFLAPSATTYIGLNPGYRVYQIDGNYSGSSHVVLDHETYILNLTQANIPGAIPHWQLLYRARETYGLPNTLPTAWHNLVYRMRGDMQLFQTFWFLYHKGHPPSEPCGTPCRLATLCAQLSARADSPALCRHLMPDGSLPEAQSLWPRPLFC
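qHTS format. ASM enzyme prepared from human placenta hydrolyses the fluorogenic substrate HMU-PC0 (9 uM final) over 60 min at 37 °C after a 10 min compound preincubation.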
TDP1 cell noCPT: qHTS for Inhibitors of human tyrosyl-DNA phosphodiesterase 1 (TDP1): qHTS in cells in absence of CPT; 15% of 420,000 active; Potency, µM (highest dose often 46.2 µM), without a hit: at the highest dose activity change, negative = growth inhibition, actives largely listed as inhibitors; DT40 Tdp1-/- hTDP1 cells, no CPT, ATP luminescence, 48 h; note: potency is the fitted concentration of half-maximal effect; % is set by controls: 0 for no effect and ±100 for the full control effect; nearly all actives have a fitted effect of over 55% in size
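Readout: luminescence from CellTiter-Glo after 30 min in the dark at RT. Cells: DT40 Tdp1-/- with stable hTDP1, 400/well. Exposure: compounds alone, ≥48 hr, 37 °C.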
HepG2 viability: qHTS for Inhibitors of TGF-b: Cytotox Counterscreen; Potency, µM (highest dose often 46.1 µM), for the others: top-dose activity change, negative = cytotoxicity, usual class: cytotoxic; HepG2 CAGA-GFP viability, ATP luminescence, 18 h; 0.76% of 410,000 active; AID 588856, 2011; note: potency is the fitted concentration of half-maximal effect
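CellTiter-Glo luminescence gave cytotoxicity after 18 hours at 37 degrees C. The cells were HepG2 CAGA-GFP in 1% FBS DMEM, stimulated with 500 pg/mL TGF-beta after compound addition. %Activity was normalised to no-cell wells (complete cell-killing) and DMSO (no toxicity), and curves were fitted and classified.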
IL1B secr inh: qHTS for Inhibitors of Inflammasome Signaling: IL-1-beta AlphaLISA Primary Screen. THP-1 LPS/ATP IL-1B secretion, AlphaLISA, 16 h; hits give low values. activity change, % at 57.5 µM. 4.7% of 360,000 active. AID 743279, 2014; in the data active = activity change below about -50%; inconclusive = mostly about -30% to -49%; note: % is set by controls: 0 for no effect and ±100 for the full control effect
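Secreted IL-1B measured by AlphaLISA bead assay after 16 h compound exposure of THP-1 cells; compounds (final up to 57.5 uM) added 1 h before LPS (250 ng/mL) and ATP (1.25 mM) stimulation; lower signal means less secretion.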
* = called active by the depositor; i = inactive; ? = inconclusive; · = not tested or not shown. Shown are actives, neighbours in structure and some others; about 19% of the full set was active somewhere. Unless noted, calls come from the whole dose curve; as a rule, active = well fitted curve in the direction sought with a large enough effect; inconclusive = small, poorly fitted or top-dose-only effect, or another doubt; inactive = no such curve, though single readings can be large; an effect the other way counts as inactive or inconclusive.

SMILES	TDP1 cell CPT	TGFb inhibitor	ASM inhibitor	TDP1 cell noCPT	HepG2 viability	IL1B secr inh
CCCc1cc(C(=O)NC2CCCN(Cc3ccccc3F)C2)no1 (stereo unspecified)	3%	-6%	0%	-1%	-5%	-4
CCOC(=O)c1ccc(S(=O)(=O)NNc2ccc(C(F)(F)F)cn2)cc1	-19%	4%	?	20%	-24%	15
CCN1CCN(c2ccc(NC(=O)c3cccc(N4CCCC4=O)c3)cc2)CC1	-2%	-1%	3%	-8%	-12%	-13
O=C(Cn1cnc2cc([N+](=O)[O-])ccc2c1=O)Nc1cccc(S(=O)(=O)N2CCCCC2)c1	?	-18%	-3%	?	-27%	-55*
CC1CCN(S(=O)(=O)c2ccc3c(c2)N(CC(=O)Nc2ccc(F)c(Cl)c2)C(=O)CO3)CC1	23µM*	-30%	·	15µM*	-22%	·
CC(OC(=O)CCc1ccccc1)C(=O)Nc1ncc(Cl)cc1Cl (stereo unspecified)	9%	0%	0%	14%	4%	2
Cc1sc(NC(=S)NC(=O)c2ccco2)c(C(N)=O)c1C	13%	4%	-1%	0%	4%	-3
CCc1ccc(-n2c(C)nnc2SCc2nc(-c3ccc(OC)cc3)no2)cc1	?	-24%	·	?	-41%	·
Cc1ccc(S(=O)(=O)n2ccc3c(OCCOCCNCc4ccc(F)cc4)cccc32)cc1	?	?	-18%	18µM*	-116%	-88*
Cc1ccc(C(=O)N2CCN(Cc3ccc4c(c3)OCO4)CC2)c(Cl)c1	8.2µM*	?	1%	16µM*	-31%	-59*
Cc1ccc(CNC(=O)CCCn2c(=O)c3ccccc3n(Cc3ccccc3Cl)c2=O)cc1	-16%	-3%	·	?	0%	·
C[C@@H]1CCCCO[C@H](CN(C)C(=O)Cc2ccccc2)[C@H](C)CN([C@@H](C)CO)C(=O)c2cc(NC(=O)Nc3ccc(F)cc3)ccc2O1	23µM*	?	·	-23%	9%	-29
O=C(OCc1c(-c2ccccc2)ncc2ccccc12)c1ccc(Br)cc1	-25%	-1%	-13%	13µM*	2%	18
CS(=O)(=O)c1ccc(Cl)c(NC(=O)CSC(=S)N2CCCC2)c1	-18%	-11%	·	-17%	-33%	-2
Cc1cc(N2CCN(C(=O)c3cccs3)CC2)c(F)cc1[N+](=O)[O-]	10µM*	?	-8%	5.2µM*	-33%	-5
C=CCNC(=O)[C@@H]1CSC2c3ccc(OC)c(OC)c3C(=O)N21 (stereo partly specified)	13%	2%	13%	-10%	-9%	5
COc1ccccc1NC(=O)c1cccc(S(=O)(=O)N2CCN(Cc3ccccc3)CC2)c1	?	-3%	5%	?	3%	-2
CC(C)n1nc(C(=O)Oc2cc(Cl)ccc2Cl)c2ccccc2c1=O	-29%	-5%	-8%	?	-10%	10
Cc1ccc(-n2cc(CN3CCN(Cc4nccn4C)CC3)c(-c3cccc(C)c3)n2)cc1	?	?	3%	?	-42%	-57*
Cc1ccc(S(=O)(=O)NCCC(=O)Nc2ccc(C)cc2C(=O)c2ccccc2)cc1	?	?	-2%	21µM*	-18%	-9
COc1ccc(C2c3ccc(O)cc3Oc3ncn(Cc4ccco4)c(=N)c32)cc1OC (stereo unspecified)	?	-6%	-2%	?	-15%	?
CC(=O)Nc1cccc(NC(=O)C(=O)NCC(c2ccco2)N2CCc3ccccc32)c1 (stereo unspecified)	?	0%	-11%	?	-1%	-8
O=C(Nc1ccc(-c2nc3ccccc3[nH]2)cc1)c1c(F)c(F)c(F)c(F)c1F	-2%	1%	0%	-7%	6%	-7
CCc1ccc(C2CC(=O)c3c([nH]c(C(=O)OC4CCCCCC4)c3C)C2)cc1 (stereo unspecified)	-27%	3%	·	-8%	-17%	·
Cc1ccc(CNCc2cccnc2)cc1	-14%	4%	4%	-2%	-6%	20
SMILES	TDP1 cell CPT	TGFb inhibitor	ASM inhibitor	TDP1 cell noCPT	HepG2 viability	IL1B secr inh
COc1ccc(C2c3[nH]c4ccccc4c3CCN2C(=O)c2ccc(=O)n(C)n2)c(F)c1 (stereo unspecified)	-14%	0%	-6%	?	-25%	67
COc1ccccc1N1CCN(CC(=O)c2ccc3ccn(C(C)=O)c3c2)CC1	2.9µM*	-2%	7%	?	-1%	40
COc1ccc(OC)c(C2c3c(-c4ccc(Br)cc4)n[nH]c3C(=O)N2c2ccc(Cl)cc2)c1 (stereo unspecified)	?	4µM*	·	?	11µM*	·
CC1(C)Cc2c(sc(NC(=O)C(=O)NCCCN3CCOCC3)c2C#N)CO1	-17%	-7%	-2%	-10%	-3%	12
COc1ccc(CNC(=O)CSc2nccn(-c3ccc(F)c(F)c3)c2=O)cc1	-6%	-5%	21%	-18%	-2%	18
COc1cccc(C(=O)NC2CCN(C(=O)N3c4ccccc4Sc4ccccc43)CC2)c1	?	-23%	?	?	-18%	-57*
CCOc1ccc(CCNc2ncnc3onc(-c4ccc(Cl)cc4)c23)cc1	9.2µM*	-5%	·	8.2µM*	-17%	·
CN1CCc2c(n(CC(O)CN3C(=O)c4ccccc4S3(=O)=O)c3ccccc23)C1=O (stereo unspecified)	5%	24%	-5%	-9%	-1%	-19
Cc1nc2ccccc2n1CC(O)COC1CCCCC1 (stereo unspecified)	18µM*	3%	0%	21µM*	-5%	11
O=S(=O)(NCCc1csc2nc(-c3ccc(Cl)cc3)nn12)c1cccs1	18µM*	-34%	·	15µM*	-23%	·
CCOC(=O)c1c(CN(C)C)oc2cc(CN(C)C)c(O)c(CSc3ccccc3)c12	-21%	38%	-2%	-24%	-22%	-50*
COc1ccc(C(=O)/C=C/Nc2c(C)n(C)n(-c3ccccc3)c2=O)cc1OC	23µM*	-17%	-9%	16µM*	-19%	-11
